Common to all, as to parameters: species or system human, MV4-11 + K-562 + COLO205 + SK-N-BE2 + OVCAR-8
In assay [1] the test system is ACVR1B. The following applies: read-out: apparent Kd, compound concentrations: 100 nM and 1000 nM (sheet 'Samples'), n = 1.
The test system of assay [2] is ACVR1. The following applies: read-out: apparent Kd, compound concentrations: 100 nM and 1000 nM (sheet 'Samples'), n = 1.
The subject of assay [3] is ACVR2B. The following applies: read-out: apparent Kd, compound concentrations: 100 nM and 1000 nM (sheet 'Samples'), n = 1.
In assay [4] the test system is ADRBK1. As to conditions: read-out: apparent Kd; compound concentrations: 100 nM and 1000 nM (sheet 'Samples'), CATDS: 7.2370560484510002E-2; n = 1.
Assay [5] deals with BMPR1A. As to conditions: read-out: apparent Kd; compound concentrations: 100 nM and 1000 nM (sheet 'Samples'), CATDS: 0.17247820312197201; n = 1.
For assay [6], the system named is BMPR1B. As to conditions: read-out: apparent Kd; compound concentrations: 100 nM and 1000 nM (sheet 'Samples'), CATDS: 0.14495542747652801; n = 1.
The subject of assay [7] is RIPK2. The following applies: read-out: apparent Kd, compound concentrations: 100 nM and 1000 nM (sheet 'Samples'), n = 1.
The test system of assay [8] is TGFBR1. The following applies: read-out: apparent Kd; compound concentrations: 100 nM and 1000 nM (sheet 'Samples'), CATDS: 0.103891234408396; n = 1.
Assay [9] has as its system ZAK. The following applies: read-out: apparent Kd; compound concentrations: 100 nM and 1000 nM (sheet 'Samples'), CATDS: 6.5320579429353404E-2; n = 1.
Assay [10] relates to DDR1. As to conditions: read-out: apparent Kd; compound concentrations: 100 nM and 1000 nM (sheet 'Samples'), CATDS: 0.15549636172905901; n = 1.
Assay [11] concerns JAK2. The following applies: read-out: apparent Kd; compound concentrations: 100 nM and 1000 nM (sheet 'Samples'), CATDS: 0.70328815445029103; n = 1.
The subject of assay [12] is MAPK14. As to conditions: read-out: apparent Kd; compound concentrations: 100 nM and 1000 nM (sheet 'Samples'), CATDS: 0.189242383322658; n = 1.
Assay [13] has as its system NLK. The following applies: read-out: apparent Kd; compound concentrations: 100 nM and 1000 nM (sheet 'Samples'), CATDS: 0.152320021786015; n = 1.
The test system of assay [14] is AKT1. The following applies: read-out: apparent Kd; compound concentrations: 100 nM and 1000 nM (sheet 'Samples'), CATDS: 8.7869055703498899E-2; n = 1.
For assay [15], the system named is AKT2. As to conditions: read-out: apparent Kd; compound concentrations: 100 nM and 1000 nM (sheet 'Samples'), CATDS: 9.9123908030557498E-2; n = 1.
Assay [16] has as its system DDR2. The following applies: read-out: apparent Kd, compound concentrations: 100 nM and 1000 nM (sheet 'Samples'), n = 1.
Assay [17] deals with ERBB3. The following applies: read-out: apparent Kd; compound concentrations: 100 nM and 1000 nM (sheet 'Samples'), CATDS: 0.104926252845552; n = 1.
For assay [18], the system named is MAP2K1. As to conditions: read-out: apparent Kd; compound concentrations: 100 nM and 1000 nM (sheet 'Samples'), CATDS: 9.3485581268639997E-2; n = 1.
In assay [19] the test system is NCL. As to conditions: read-out: apparent Kd; compound concentrations: 100 nM and 1000 nM (sheet 'Samples'), CATDS: 9.6162289206332394E-2; n = 1.
Assay [20] concerns NNT. As to conditions: read-out: apparent Kd; compound concentrations: 100 nM and 1000 nM (sheet 'Samples'), CATDS: 0.104881561069948; n = 1.
Assay [21] deals with RIOK2. The following applies: read-out: apparent Kd; compound concentrations: 100 nM and 1000 nM (sheet 'Samples'), CATDS: 9.3979230016613804E-2; n = 1.
The test system of assay [22] is BCR. The following applies: read-out: apparent Kd; compound concentrations: 100 nM and 1000 nM (sheet 'Samples'), CATDS: 0.114797180795753; n = 1.
In assay [23] the test system is CDKL5. The following applies: read-out: apparent Kd; compound concentrations: 100 nM and 1000 nM (sheet 'Samples'), CATDS: 0.10101184649506401; n = 1.
Assay [24] concerns CSNK2A1;CSNK2A3. The following applies: read-out: apparent Kd; compound concentrations: 100 nM and 1000 nM (sheet 'Samples'), CATDS: 0.137145274912611; n = 1.
The subject of assay [25] is CSNK2A2. As to conditions: read-out: apparent Kd; compound concentrations: 100 nM and 1000 nM (sheet 'Samples'), CATDS: 0.22568308322630501; n = 1.
The subject of assay [26] is GSK3A. As to conditions: read-out: apparent Kd; compound concentrations: 100 nM and 1000 nM (sheet 'Samples'), CATDS: 0.157775642803201; n = 1.
For assay [27], the system named is GSK3B. The following applies: read-out: apparent Kd; compound concentrations: 100 nM and 1000 nM (sheet 'Samples'), CATDS: 0.15091586406642499; n = 1.
Assay [28] concerns PDGFRB. As to conditions: read-out: apparent Kd; compound concentrations: 100 nM and 1000 nM (sheet 'Samples'), CATDS: 0.14028775258346299; n = 1.
Assay [29] has as its system PIK3CD. As to conditions: read-out: apparent Kd; compound concentrations: 100 nM and 1000 nM (sheet 'Samples'), CATDS: 0.471997589985167; n = 1.

Structures are written as SMILES. Like-named read-outs stand apart in the source and are kept apart here.

Consider `COc1cc(-c2cncc(-c3cnn(C4CCNCC4)c3)c2)cc(OC)c1OC` [K05908], for which the potency estimated from few doses in assay [1] (CATDS: 0.127263158539664) was 93.1 nM; in assay [2] (CATDS: 0.77187058261615105), 1.97 nM; in [3] (CATDS: 7.0258773018851195E-2), 1360 nM; in [4], 1110 nM; in assay [5] it was 42.3 nM; in assay [6] it was 65 nM. Also, the figures for the potency estimated from few doses in assay [7] (CATDS: 0.16221198549174301), in [8] and in assay [9] were 49 nM, 181 nM and 2410 nM, respectively.

With `COc1ccc(-c2nn3ncccc3c2-c2ccnc(Nc3ccc(F)c(F)c3)n2)cc1` [GW827396X], the potency estimated from few doses in assay [1] (CATDS: 0.188759897575135) is 1020 nM; in assay [10], 1770 nM; in assay [11], 73 nM; in assay [12], 1010 nM; in assay [13], 1900 nM.

Turning to `COc1ccc(C)c(Nc2ccnc(Nc3ccc(-c4cnc[nH]4)cc3)n2)c1.Cl` [GW784041A], the potency estimated from few doses in assay [2] (CATDS: 0.125244350144667) was 1190 nM; in assay [3] (CATDS: 0.106004759644949), 1600 nM; in assay [14] it was 2370 nM; in [15], 1820 nM; in [16] (CATDS: 9.6979339213766697E-2), 1910 nM; in assay [17], 1630 nM. Moreover, the potency estimated from few doses is 2060 nM in assay [18], 1940 nM in assay [19], 1630 nM in assay [20] and 2040 nM in assay [21].

On to `COc1cccc(-n2ncc3c(N/N=C/c4ccc(S(C)(=O)=O)cc4)ncnc32)c1` [GW811168X], for which the potency estimated from few doses in assay [2] (CATDS: 0.17536774799610499) is 555 nM; in assay [22], 1420 nM; in assay [23] it was 2130 nM; in [24], 907 nM; in [25] it was 365 nM; in assay [26] it was 677 nM. For the same compound, the potency estimated from few doses in assay [27] was 740 nM.

For the compound `COC(=O)c1cncc(/C=C/c2c(C)cc(O)cc2C)c1` [GW406731X], the potency estimated from few doses is 403 nM in assay [2] (CATDS: 0.26070115141914502); 2520 nM in [16] (CATDS: 0.13771295119314); 2330 nM in [28]; 143 nM in assay [29]; 621 nM in [7] (CATDS: 0.21478363135213999).
